An excerpt weighted towards active compounds, which were near 4.7% of everything screened.
D1 PAM = potentiators of human D1 dopamine receptor | 0.036% of 360,000 active | AID 504651 | HEK293 TREx D1 cells, calcium flux, dopamine EC20 potentiation | potentiation, % at 10 µM | P21728; in the data active means potentiation above about 30%; further: 0% is about no effect
TRHR ag = TRH receptor (human) agonism; P34981; 0.18% of 360,000 active; activation, % at 2 µM; TRHR cells, calcium flux fluo-8, FDSS agonist mode; further: 0% is about no effect
Target sequence (P34981 whole entry, looked up): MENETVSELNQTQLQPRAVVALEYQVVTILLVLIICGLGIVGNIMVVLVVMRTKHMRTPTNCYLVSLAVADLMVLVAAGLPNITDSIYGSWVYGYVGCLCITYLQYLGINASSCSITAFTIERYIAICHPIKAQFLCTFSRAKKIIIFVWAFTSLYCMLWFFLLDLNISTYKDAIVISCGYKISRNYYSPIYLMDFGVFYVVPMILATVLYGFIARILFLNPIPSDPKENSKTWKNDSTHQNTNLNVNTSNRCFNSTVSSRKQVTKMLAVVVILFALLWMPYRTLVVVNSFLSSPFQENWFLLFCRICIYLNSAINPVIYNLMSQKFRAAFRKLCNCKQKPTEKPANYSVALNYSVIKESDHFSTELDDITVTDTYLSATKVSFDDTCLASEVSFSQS
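Agonist-mode FDSS calcium read (Ex 480/Em 530, 1 s cycles) in 1536-well TRHR cells with fluo-8 dye, after 10-cycle baseline and 23 nL compound addition; TRH at EC20 (10 nM final) added afterwards for the enhancer phase.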
D1 antag = human D1 dopamine receptor antagonism; activity change, negative = inhibition, % at 10 µM; P21728; 3.2% of 360,000 active; HEK293 TREx D1 cells, calcium flux, dopamine EC80; hits give low values; AID 504652; in the data active means activity change below about -30%; further: on the % scale 0 is the no-effect control and ±100 the full control effect
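Kinetic fluorescence of a calcium dye serves as the read-out. D1-expressing Hek293 Trex cells, induced overnight at 30 C, are exposed to compound for 180 s before an EC80 dopamine addition, then read 180 s further.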
D1 agonist = agonists of human D1 dopamine receptor; P21728; HEK293 T-REx D1 cells, calcium flux, agonist mode; activation, % at 2 µM; 1% of 360,000 active; further: 0% is about no effect
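Tetracycline-induced HEK293 TREx D1 cells, force-coupled to calcium signalling, were dye-loaded with a no-wash calcium kit. Compound was pin-added after a 10 s baseline. Fluorescence was read kinetically at 1 cycle/s for 180 s, with calcium rises flagged as agonism.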
TRHR PAM = allosteric enhancers of human TRH receptor; AID 493056; enhancement, % at 2 µM; TRHR cells, fluo-8 calcium fluorescence, EC20 TRH enhancement; 0.66% of 360,000 active; in the data active means enhancement above about 30%; further: 0% is about no effect
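TRHR-expressing cells loaded with fluo-8 calcium dye were read kinetically (ex 480/em 530) during compound addition, then stimulated with an EC20 of TRH (10 nM final). Enhancement of the Gq-mediated intracellular calcium response was scored.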
Active calls of the source: *; . = no result given. Unless noted, no stated cut-off is given here; in the data, active means activation above about 30%; inactive means the rest.

SMILES | D1 PAM | TRHR ag | D1 antag | D1 agonist | TRHR PAM
Cc1cccc2cc(C#N)c(SCC#N)nc12 | 1.9 | 6.4 | 9.4 | 32.0* | -5.7
O=C(Cc1ccc([N+](=O)[O-])cc1)OCc1ccc([N+](=O)[O-])cc1 | -11.6 | -1.1 | -19.1 | 5.0 | -7.7
Cc1ccc(NC(=O)CN(C)C(=O)COC(=O)CNS(=O)(=O)c2ccc(Br)cc2Cl)cc1 | -14.2 | 8.4 | -33.8* | 6.9 | -3.5
COc1cc(Cl)cc2c1Sc1ccccc1/C2=C/CCN(C)C | -9.4 | 0.7 | -62.4* | 17.9 | 4.5
CCc1ccc(NC(=O)CN(c2ccc(C)cc2)S(=O)(=O)c2c(C)nn(C)c2C)cc1 | -1.9 | 0.8 | 27.7 | -0.4 | -0.7
CC(=O)c1c(C)n(-c2ccc(Cl)cc2)c2ccc(OC(=O)COc3ccccc3)cc12 | -2.5 | 0.7 | -11.6 | 5.4 | -4.3
Cc1cc(OCC(=O)Nc2ccc(S(=O)(=O)N3CCN(C)CC3)cc2)cc(C)c1Cl | -5.6 | 0.6 | -69.6* | 10.2 | -11.1
Fc1ccc(NCc2nnc3n2CCCCC3)cc1Cl | 4.5 | 0.0 | -27.8 | -0.8 | -3.1
COc1ccc(-c2nnn(CC(=O)N(CCCN3CCOCC3)C(C(=O)NC3CCCC3)c3ccco3)n2)cc1 (centres undefined) | 0.9 | -0.6 | -31.8* | 3.6 | -1.3
CC(Oc1cc2oc(=O)c3c(c2cc1Cl)CCC3)C(=O)NC1CC(C)(C)NC(C)(C)C1 (centres undefined) | -1.5 | -0.4 | 38.5 | 3.6 | -0.3
Cc1nn(C)c(Cl)c1CN1CCCC(CO)(Cc2cccc(Cl)c2)C1 (centres undefined) | -4.5 | -3.3 | -33.5* | 10.5 | 6.6
CCc1ccccc1NC(=O)Cn1c(=O)c2cccn2c2ccc(F)cc21 | -2.9 | 0.3 | -11.2 | 3.3 | -1.8
CS(=O)(=O)N(CC(=O)NCC1CCCO1)c1cccc(Cl)c1 (centres undefined) | 0.8 | 0.0 | -5.8 | 1.3 | 13.2
O=C(Nc1ccc(Br)cn1)c1ccc(COc2c(F)c(F)cc(F)c2F)o1 | . | 1.1 | -6.4 | 32.3* | 9.7
CC1=CC(C)(C)N2C(=O)C3(C(C#N)=C(N)Oc4cc(O)ccc43)c3cccc1c32 (centres undefined) | -1.1 | -0.4 | -2.0 | 0.4 | 32.1*
CCC(=O)c1ccc(N2CCCCC2)c(F)c1 | -4.5 | -0.3 | -54.7* | -0.8 | -1.1
CCOC(=O)C1(Cc2cccc(OC)c2)CCN(CC(O)CO)CC1 (centres undefined) | -5.8 | -0.7 | -44.5* | 0.8 | -3.3
Cc1cc(=O)[nH]c(N/N=C/C2=C(N3CCOCC3)C(=C\c3ccc(Cl)cc3)/CC2)n1 | 0.8 | 0.8 | -23.2 | 1.3 | 2.6
CC(=O)N1c2ccc(S(=O)(=O)N3CCCC(C(=O)NCc4ccccc4Cl)C3)cc2CC1C (centres undefined) | -3.9 | 0.1 | -10.8 | 0.9 | 5.6
O=C(c1cnn(-c2ccccc2)c1)c1ccc2ccccc2c1O | 10.1 | -0.4 | -31.9* | 4.6 | 12.1
Cc1nnc(SCc2nc(-c3ccc(Cl)cc3)no2)n1-c1ccc(F)cc1 | -2.8 | -1.4 | -33.2* | 22.7 | -2.4
CN(C)CCNC(=O)C(=O)Nc1ccc2c(c1)N(S(=O)(=O)c1cccs1)CCC2 | -0.9 | -0.5 | -5.5 | 55.9* | 0.7
CCc1ccc(-n2nc(C)c3c(C(=O)Nc4cccc(C(F)(F)F)c4)cc(C)nc32)cc1 | -5.8 | 1.7 | -35.3* | 9.4 | -5.7
CC(C)C[C@H](NC(=O)N1CC(=O)Nc2ccccc21)C(=O)N[C@H](C(=O)O)c1ccccc1 | -0.9 | -0.1 | -26.6 | -0.3 | 32.7*
COc1ccccc1OCc1ccc(C(=O)Nc2ccc(Cl)cn2)o1 | -4.7 | -0.5 | -35.7* | 2.9 | -7.7
SMILES | D1 PAM | TRHR ag | D1 antag | D1 agonist | TRHR PAM
CC(NCC(O)c1ccc([N+](=O)[O-])cc1)C12CC3CC(CC(C3)C1)C2 (centres undefined) | -6.8 | -1.6 | -4.4 | 49.2* | -18.8
CCc1ccccc1N(C)C(=O)c1cn(CC(C)C)c(=O)c2cc(OC)c(OC)cc12 | 0.3 | 0.3 | -0.3 | 3.1 | -4.2
Cc1oc2ncn(CC(C)C)c(=O)c2c1C(=O)NCCCN1CCCCC1C (centres undefined) | -3.9 | 0.6 | -2.2 | 0.9 | 17.2
COc1ccc(Cl)cc1NS(=O)(=O)c1c(C)nc2sccn2c1=O | -4.3 | 2.0 | -19.3 | 5.4 | 0.5
COc1ccc(NC(=O)CN(c2ccc([N+](=O)[O-])cc2)S(=O)(=O)c2ccccc2)cc1 | -11.3 | -1.0 | 3.1 | 32.7* | 1.4
CC1=C(c2ccc(Cl)cc2)S(=O)(=O)NC1=NCCCN1CCN(c2cc(C)ccc2C)CC1 | -0.5 | -0.5 | 6.3 | -0.2 | -1.4
CC(=O)c1cccc(NS(=O)(=O)c2cccc(S(=O)(=O)c3ccc(Br)cc3)c2)c1 | -1.1 | 0.3 | -41.1* | 27.4 | 1.2
Cc1ccc(CNCc2cccn2-c2nnc(N3CCCC3)s2)cc1 | -6.5 | -1.3 | 3.4 | 24.1 | 3.7
COCCCn1c(=N)c(S(=O)(=O)c2ccccc2)cc2c(=O)n3cccc(C)c3nc21 | 1.7 | 0.5 | 5.1 | 0.9 | -0.5
O=S(=O)(c1ccc2c(c1)OCCO2)N1CCN(S(=O)(=O)c2ccc(F)c(F)c2F)CC1 | 1.6 | -0.8 | 8.8 | 1.3 | 1.0
CCOC(=O)c1noc2nc(C)n(Cc3ccc([N+](=O)[O-])cc3)c(=O)c12 | -0.8 | -0.4 | -7.9 | 5.3 | 5.7
CCCOc1cccc(C2/C(=C(/O)c3ccc(F)cc3)C(=O)C(=O)N2CCN(C)C)c1 (centres undefined) | -2.6 | 0.4 | 1.0 | 3.0 | -1.5
CC(=O)Nc1ccc(Sc2ccccc2C(=O)Nc2ccc(F)cc2)cn1 | 1.9 | 4.1 | -7.7 | 46.2* | 0.7
Cc1cc(/C=C(\C#N)C(=O)NCc2cccs2)c(C)n1-c1ccc([N+](=O)[O-])cc1 | -11.2 | 0.8 | -55.9* | 3.6 | -3.7
C=CCNC(=S)Nc1ccc2nsnc2c1 | -4.1 | 0.5 | -89.5* | 7.4 | -2.9
Cc1ccc(-c2cn3nc(N4CCCC(C(=O)NCc5ccccc5F)C4)sc3n2)cc1 (centres undefined) | 0.3 | 0.4 | 3.2 | -0.4 | 30.4*
C#CCOCCOCCOCCNc1nc(N2CCN(C(=O)CCCCCCCCCCNC(=O)[C@H](CCCCN)n3cc(C[C@@H](C)CC)nn3)CC2)nc(N2CCN(C(=O)CCCCCCCCCCNC(=O)[C@H](CCCN=C(N)N)n3cc(C[C@@H](C)CC)nn3)CC2)n1 | -7.8 | -0.1 | -12.1 | 2.4 | -2.5
CCOC(=O)c1sc2nc(C)nc(NCCc3ccccn3)c2c1C | -1.6 | -0.7 | -2.9 | 2.9 | -2.9
Cc1nn2cc(-c3ccc(OC(C)C)cc3)nc2s1 | -3.8 | -0.1 | -5.9 | 6.7 | -0.3
O=C(Cc1ccccc1)Nc1ccc(C(=O)Nc2ccc(O)cc2)cc1 | 0.2 | -0.3 | -12.4 | 33.1* | 17.8
Cc1ccc(NS(=O)(=O)c2cc(C(=O)N3CCCC3)ccc2C)cc1C | -4.4 | -0.6 | 2.0 | 0.9 | -0.8
Cc1ccc(C)c(NC(=O)C(=O)NCCc2c[nH]c3ccccc23)c1 | -12.4 | -0.1 | 8.3 | 1.7 | 7.8
Cc1cc(C(=O)N2CCC(Cc3ccccc3)CC2)c(C)o1 | 0.2 | -0.4 | -17.9 | 0.8 | 3.3
